# The panel holds about 83,000 compounds, 20% with a hit somewhere; the sample as a whole holds those more often.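 Negative percent growth values reflect cell death: -40 means 40% of the cells present at the start died, and -100 means all died.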 Unmarked numbers belong to inactive results. Calls of active or inactive are those of the source. How the source made its calls: active means growth percent below 10; inactive means the rest.
# How the values were obtained:
# Experiment in all cases: NCI-60 one-dose screen, 48 h (100 = growth as untreated, 0 = no growth, -100 = all killed)
# Settings in all cases: 10 µM unless noted
# OVCAR-8 ovarian = test system: OVCAR-8 ovarian
# OVCAR-5 ovarian = test system: OVCAR-5 ovarian
# OVCAR-4 ovarian = test system: OVCAR-4 ovarian
# SK-OV-3 ovarian = test system: SK-OV-3 ovarian
# IGROV1 ovarian = test system: IGROV1 ovarian
# OVCAR-3 ovarian = test system: OVCAR-3 ovarian
# HS 578T breast = test system: HS 578T breast
# NCI/ADR-RES ovarian = test system: NCI/ADR-RES ovarian
# T-47D breast = test system: T-47D breast
Structure (SMILES),growth (OVCAR-8 ovarian),growth (OVCAR-5 ovarian),growth (OVCAR-4 ovarian),growth (SK-OV-3 ovarian),growth (IGROV1 ovarian),growth (OVCAR-3 ovarian),growth (HS 578T breast),growth (NCI/ADR-RES ovarian),growth (T-47D breast)
COc1cc(/C=C/C(=O)N2CCN(C(=O)/C=C/c3ccccc3)CC2)cc(OC)c1OC,98.1%,117%,97.1%,122%,115%,120%,113%,108%,110%
CCOc1cc(C(C)(C)C)ccc1C1=N[C@H](c2ccc(Cl)cc2)[C@H](c2ccc(Cl)cc2)N1C(=O)N1CCN(CC#Cc2cccc3c2CN([C@@H]2CCC(=O)NC2=O)C3=O)CC1,17.2%,76%,26.5%,62.4%,8.46% (active),41.1%,16.9%,25.9%,13.3%
CCN(CC)CCCCNc1c2ccccc2[n+](C)c2c1[nH]c1ccccc12,-11.9% (active),-5.18% (active),-2.34% (active),-11.5% (active),-34.2% (active),-13.6% (active),-48.1% (active),86.5%,-11.7% (active)
C[n+]1c2ccccc2c(Nc2ccc(N3CCCCC3)cc2)c2[nH]c3ccccc3c21,-87.4% (active),-86.2% (active),-35.3% (active),-75.8% (active),-97% (active),-95.7% (active),-69.5% (active),-61.8% (active),-55.7% (active)
Cc1c(C(N)=O)sc2c1C(=O)N(Cc1ccccc1)C1=NN=C(c3ccc(Cl)cc3)CN12,18.1%,57.2%,48.6%,58.5%,42.6%,31.5%,78.2%,9.99% (active),63.4%
Cc1c(C(N)=O)sc2ncn(CC(=O)Nc3ccc(Cl)cc3)c(=O)c12,105%,85.5%,110%,106%,533%,122%,139%,102%,102%
ClC1=C(Cl)C(Cl)=C(Cl)C1=C/C=C/c1ccccc1,-41.7% (active),-77.9% (active),14.7%,-22% (active),–,-88.7% (active),-5.58% (active),-0.902% (active),-4.63% (active)
COc1ccc2nc3cc(Cl)ccc3c(Nc3cc(C(C)C)c(O)cc3C)c2c1,50.4%,68.7%,30.2%,63.3%,–,–,65.5%,38%,13.9%
O=C(N1CCC(CN=c2cc3n(-c4ccc(Cl)cc4)c4ccccc4nc-3cc2Nc2ccc(Cl)cc2)CC1)N1CC1,-67.4% (active),-78.3% (active),-74.6% (active),-63.7% (active),-92.3% (active),–,-56.4% (active),-45.5% (active),-46.8% (active)
CCCCN(CCCC)CCCOC(=O)c1ccc(N)cc1,73%,97%,84.2%,83.3%,–,102%,82.2%,94.2%,88%
NC(=Nc1ccccc1)SCCCCSC(N)=Nc1ccccc1,83.7%,83.3%,77.3%,108%,75.3%,72%,–,66.3%,62.2%
COc1ccc(/C=C2\NC(=S)NC2=O)cc1,104%,95.2%,117%,83.8%,96%,107%,–,115%,86.3%
Cc1cc(N2CCOCC2)nc(N2CCOCC2)n1,104%,99.7%,–,99.2%,76.6%,107%,95.4%,96.3%,98%
COc1cc(/C=C2\COc3ccc(O)cc3C2=O)cc(OC)c1,40.4%,73.7%,93.4%,91.7%,–,37.1%,77.4%,65.8%,60.3%
CN(C(=O)c1ccccc1)N(C)C(=O)c1ccccc1,103%,99.3%,–,105%,95.2%,127%,109%,108%,94.5%
CCOC(=O)c1cc(-c2cccnc2)nc2c(Cl)cc(Cl)cc12,104%,92%,89.9%,91.2%,–,80%,95%,94%,85.3%

Structure (SMILES),growth (OVCAR-8 ovarian),growth (OVCAR-5 ovarian),growth (OVCAR-4 ovarian),growth (SK-OV-3 ovarian),growth (IGROV1 ovarian),growth (OVCAR-3 ovarian),growth (HS 578T breast),growth (NCI/ADR-RES ovarian),growth (T-47D breast)
O=C(Oc1ccc[nH]c1=O)c1cccc(Cl)c1,113%,97.5%,54.6%,103%,–,102%,154%,99.1%,99.2%
N#CCNc1ccccc1N,93.1%,109%,97.2%,84.5%,–,101%,91.8%,95.5%,59.9%
COc1cccc2c1C(=O)c1c(O)c3c(c(O)c1C2=O)C[C@@](O)(/C(C)=N/NC(=O)c1cccc([N+](=O)[O-])c1)C[C@@H]3OC1CC(N)C(O)C(C)O1 (stereo partly drawn),-6.79% (active),-9.12% (active),-17.3% (active),-29.7% (active),–,-40.7% (active),-12.3% (active),58.3%,-28.9% (active)
C=C(C)[C@H]1CC/C(C)=C/CC[C@]2(C)O[C@H]2CC/C(C=O)=C\C1O (stereo partly drawn),107%,101%,109%,102%,–,124%,114%,109%,102%
CC1=CC(=O)C(C(C)=Nc2ccccc2Cl)C(=O)O1 (stereo not drawn),96.9%,151%,99.5%,104%,–,–,83.6%,140%,105%
CN(C)CCCN1c2nc3ccccc3cc2Sc2cc3ccccc3nc21,-67% (active),-58.5% (active),18.9%,-35.3% (active),–,-81.4% (active),2.82% (active),-23.1% (active),-71.9% (active)
O=C(CCc1nnc2sc(Cc3ccccc3Cl)nn12)c1nc2ccccc2[nH]1,93.7%,105%,94%,99.7%,90.9%,82.5%,–,95.9%,78.5%
CCN(CC)CCNc1ccc(Cl)cc1Cl,98.2%,124%,117%,92.5%,–,109%,108%,103%,98.6%
CCOC(=O)c1c(C)c(C(=O)OCC)n(C)c1C,120%,114%,101%,98%,–,–,92.6%,118%,90.7%
COc1ccc(C(=O)COc2cccc(/C=C3\Oc4ccc5ccccc5c4C3=O)c2)cc1,70.1%,103%,94.9%,99.5%,–,72.4%,93.3%,96.4%,37.9%
COc1ccc2c(c1)C(=O)/C(=C/c1cccc(OCC(=O)c3ccccc3)c1)CC2,78.6%,102%,81.5%,120%,–,89.2%,98.6%,80.7%,70.6%
c1cnc2ccc3ncccc3c2c1,95.4%,164%,110%,106%,–,103%,109%,128%,116%
CCCCCCCC1(C)NC(=O)NC1=O (stereo not drawn),104%,163%,105%,114%,–,115%,114%,138%,123%
CC/C(=C\c1ccc(N(C)C)cc1)c1ccncc1,54.7%,74%,69.5%,74.6%,49.7%,42.3%,–,8.26% (active),40%
CC(C)C/C(=N\NC(=O)c1ccncc1)c1cc(Cl)ccc1O,11.7%,37.3%,14.5%,24.5%,9.3% (active),11.1%,–,5.17% (active),25.1%
CCc1ccc(CCN2C(=O)c3ccccc3C2=O)nc1,102%,129%,101%,98.1%,–,–,119%,128%,94.8%
